# Reference: ChEMBL document CHEMBL1961873, “Compounds: GSK PKIS; Assays: Nanosyn kinase panel” (2012)
# Assays:
# [1] = target: Sphingosine kinase 1 (Homo sapiens) (UniProt Q9NYA1); details: at 1 µM;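 note: mean SPHK1 inhibition value reported from the GSK PKIS kinase panel screen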
# [2] = target: T1, Sphingosine kinase 2 (Homo sapiens) (UniProt Q9NRA0); details: at 0.1 µM
# T1 sequence (whole entry): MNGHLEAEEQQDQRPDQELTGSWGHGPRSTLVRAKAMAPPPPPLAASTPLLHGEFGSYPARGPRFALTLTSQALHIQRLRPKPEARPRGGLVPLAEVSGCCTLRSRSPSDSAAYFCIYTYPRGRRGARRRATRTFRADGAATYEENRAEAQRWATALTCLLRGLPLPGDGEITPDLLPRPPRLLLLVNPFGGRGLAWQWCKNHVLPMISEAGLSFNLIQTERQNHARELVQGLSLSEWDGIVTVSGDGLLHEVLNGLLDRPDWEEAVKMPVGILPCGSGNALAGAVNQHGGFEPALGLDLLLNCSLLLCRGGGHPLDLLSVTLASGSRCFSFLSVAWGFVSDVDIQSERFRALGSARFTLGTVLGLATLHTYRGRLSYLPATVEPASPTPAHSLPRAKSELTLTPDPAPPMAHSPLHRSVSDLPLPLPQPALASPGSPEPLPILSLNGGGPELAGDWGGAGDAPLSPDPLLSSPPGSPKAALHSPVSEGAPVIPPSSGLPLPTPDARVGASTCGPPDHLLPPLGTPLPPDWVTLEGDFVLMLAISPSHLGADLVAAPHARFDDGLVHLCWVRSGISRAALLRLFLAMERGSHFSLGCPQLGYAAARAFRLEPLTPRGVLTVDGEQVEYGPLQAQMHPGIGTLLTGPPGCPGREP
# [3] = target: T1, Sphingosine kinase 2 (Homo sapiens); details: at 1 µM
# [4] = target: Casein kinase II subunit alpha (Homo sapiens) (UniProt P68400); details: at 0.1 µM
# Chain of Casein kinase II subunit alpha (Homo sapiens) (P68400 whole entry, looked up): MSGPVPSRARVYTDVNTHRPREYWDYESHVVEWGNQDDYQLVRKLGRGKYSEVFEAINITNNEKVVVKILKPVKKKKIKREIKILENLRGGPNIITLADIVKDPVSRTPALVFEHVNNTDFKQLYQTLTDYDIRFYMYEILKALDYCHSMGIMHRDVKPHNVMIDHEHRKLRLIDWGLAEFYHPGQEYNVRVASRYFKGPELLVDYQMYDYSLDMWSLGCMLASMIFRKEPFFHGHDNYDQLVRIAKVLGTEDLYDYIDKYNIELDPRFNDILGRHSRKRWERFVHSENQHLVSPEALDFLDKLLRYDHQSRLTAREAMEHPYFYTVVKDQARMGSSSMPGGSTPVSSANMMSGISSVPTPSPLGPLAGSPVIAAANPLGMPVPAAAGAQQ
# [5] = target: Casein kinase II subunit alpha (Homo sapiens) (UniProt P68400); details: at 1 µM
# [6] = target: T2, Inhibitor of nuclear factor kappa-B kinase subunit alpha (Homo sapiens) (UniProt O15111); details: at 0.1 µM
# T2 sequence (whole entry): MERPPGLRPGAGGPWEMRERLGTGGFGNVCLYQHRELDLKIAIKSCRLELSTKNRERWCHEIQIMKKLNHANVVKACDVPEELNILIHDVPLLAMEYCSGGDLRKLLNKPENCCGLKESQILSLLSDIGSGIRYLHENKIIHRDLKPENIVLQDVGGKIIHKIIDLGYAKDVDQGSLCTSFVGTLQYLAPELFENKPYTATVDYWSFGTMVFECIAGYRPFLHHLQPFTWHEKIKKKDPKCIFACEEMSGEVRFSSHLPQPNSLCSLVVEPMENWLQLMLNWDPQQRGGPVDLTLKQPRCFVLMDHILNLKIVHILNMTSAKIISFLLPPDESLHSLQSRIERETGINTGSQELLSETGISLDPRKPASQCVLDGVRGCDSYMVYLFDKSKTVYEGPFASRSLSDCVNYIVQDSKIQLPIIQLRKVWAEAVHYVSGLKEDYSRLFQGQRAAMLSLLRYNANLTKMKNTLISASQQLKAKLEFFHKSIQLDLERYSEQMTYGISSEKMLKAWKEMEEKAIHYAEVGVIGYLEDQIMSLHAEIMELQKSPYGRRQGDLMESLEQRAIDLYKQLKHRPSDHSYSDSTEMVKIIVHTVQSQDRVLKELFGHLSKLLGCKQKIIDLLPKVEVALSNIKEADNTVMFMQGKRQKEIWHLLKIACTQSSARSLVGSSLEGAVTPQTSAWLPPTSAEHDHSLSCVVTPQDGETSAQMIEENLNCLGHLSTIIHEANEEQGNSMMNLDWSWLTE
# [7] = target: T2, Inhibitor of nuclear factor kappa-B kinase subunit alpha (Homo sapiens); details: at 1 µM
# [8] = target: T3, Inhibitor of nuclear factor kappa-B kinase subunit beta (Homo sapiens) (UniProt O14920); details: at 0.1 µM
# T3 sequence (whole entry): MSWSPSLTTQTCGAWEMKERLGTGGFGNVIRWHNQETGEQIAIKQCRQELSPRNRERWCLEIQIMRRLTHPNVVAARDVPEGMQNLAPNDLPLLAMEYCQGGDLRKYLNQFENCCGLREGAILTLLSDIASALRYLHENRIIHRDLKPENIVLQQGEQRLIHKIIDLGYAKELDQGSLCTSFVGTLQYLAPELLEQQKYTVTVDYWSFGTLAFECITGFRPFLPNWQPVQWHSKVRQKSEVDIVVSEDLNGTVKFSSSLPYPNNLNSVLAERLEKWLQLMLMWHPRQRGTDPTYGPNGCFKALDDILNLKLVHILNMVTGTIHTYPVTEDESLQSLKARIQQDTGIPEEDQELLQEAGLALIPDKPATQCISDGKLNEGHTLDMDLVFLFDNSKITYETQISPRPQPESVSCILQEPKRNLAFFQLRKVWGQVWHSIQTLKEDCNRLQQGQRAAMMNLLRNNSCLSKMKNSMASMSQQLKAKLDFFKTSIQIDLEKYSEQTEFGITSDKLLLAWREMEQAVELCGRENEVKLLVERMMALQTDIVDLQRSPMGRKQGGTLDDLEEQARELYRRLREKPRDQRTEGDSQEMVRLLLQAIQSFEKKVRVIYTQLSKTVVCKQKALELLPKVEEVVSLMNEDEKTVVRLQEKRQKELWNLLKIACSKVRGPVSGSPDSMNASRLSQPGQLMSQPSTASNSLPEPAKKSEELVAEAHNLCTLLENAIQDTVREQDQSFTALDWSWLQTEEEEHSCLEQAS
# [9] = target: T3, Inhibitor of nuclear factor kappa-B kinase subunit beta (Homo sapiens); details: at 1 µM
# [10] = target: T4, Inhibitor of nuclear factor kappa-B kinase subunit epsilon (Homo sapiens) (UniProt Q14164); details: at 0.1 µM
# T4 sequence (whole entry): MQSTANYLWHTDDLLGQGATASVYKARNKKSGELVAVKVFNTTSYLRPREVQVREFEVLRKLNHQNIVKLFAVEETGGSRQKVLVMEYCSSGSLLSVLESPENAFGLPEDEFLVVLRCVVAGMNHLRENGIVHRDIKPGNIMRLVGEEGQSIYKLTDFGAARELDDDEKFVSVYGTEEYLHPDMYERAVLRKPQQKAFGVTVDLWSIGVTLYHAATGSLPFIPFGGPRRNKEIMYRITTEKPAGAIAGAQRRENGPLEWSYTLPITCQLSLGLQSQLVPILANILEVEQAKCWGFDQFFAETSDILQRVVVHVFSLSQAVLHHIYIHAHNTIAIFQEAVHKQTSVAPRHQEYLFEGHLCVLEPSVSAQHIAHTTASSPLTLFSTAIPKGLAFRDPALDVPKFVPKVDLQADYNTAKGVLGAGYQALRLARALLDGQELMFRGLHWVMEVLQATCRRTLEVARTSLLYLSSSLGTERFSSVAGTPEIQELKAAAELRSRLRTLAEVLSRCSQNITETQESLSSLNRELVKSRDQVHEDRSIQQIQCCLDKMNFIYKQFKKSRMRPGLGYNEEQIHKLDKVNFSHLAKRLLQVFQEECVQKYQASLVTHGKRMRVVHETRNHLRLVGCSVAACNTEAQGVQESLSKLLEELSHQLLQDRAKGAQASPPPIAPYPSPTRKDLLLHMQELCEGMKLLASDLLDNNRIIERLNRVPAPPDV
# [11] = target: T4, Inhibitor of nuclear factor kappa-B kinase subunit epsilon (Homo sapiens); details: at 1 µM
# [12] = target: T5, Serine/threonine-protein kinase Nek1 (Homo sapiens) (UniProt Q96PY6); details: at 0.1 µM
# T5 sequence (whole entry): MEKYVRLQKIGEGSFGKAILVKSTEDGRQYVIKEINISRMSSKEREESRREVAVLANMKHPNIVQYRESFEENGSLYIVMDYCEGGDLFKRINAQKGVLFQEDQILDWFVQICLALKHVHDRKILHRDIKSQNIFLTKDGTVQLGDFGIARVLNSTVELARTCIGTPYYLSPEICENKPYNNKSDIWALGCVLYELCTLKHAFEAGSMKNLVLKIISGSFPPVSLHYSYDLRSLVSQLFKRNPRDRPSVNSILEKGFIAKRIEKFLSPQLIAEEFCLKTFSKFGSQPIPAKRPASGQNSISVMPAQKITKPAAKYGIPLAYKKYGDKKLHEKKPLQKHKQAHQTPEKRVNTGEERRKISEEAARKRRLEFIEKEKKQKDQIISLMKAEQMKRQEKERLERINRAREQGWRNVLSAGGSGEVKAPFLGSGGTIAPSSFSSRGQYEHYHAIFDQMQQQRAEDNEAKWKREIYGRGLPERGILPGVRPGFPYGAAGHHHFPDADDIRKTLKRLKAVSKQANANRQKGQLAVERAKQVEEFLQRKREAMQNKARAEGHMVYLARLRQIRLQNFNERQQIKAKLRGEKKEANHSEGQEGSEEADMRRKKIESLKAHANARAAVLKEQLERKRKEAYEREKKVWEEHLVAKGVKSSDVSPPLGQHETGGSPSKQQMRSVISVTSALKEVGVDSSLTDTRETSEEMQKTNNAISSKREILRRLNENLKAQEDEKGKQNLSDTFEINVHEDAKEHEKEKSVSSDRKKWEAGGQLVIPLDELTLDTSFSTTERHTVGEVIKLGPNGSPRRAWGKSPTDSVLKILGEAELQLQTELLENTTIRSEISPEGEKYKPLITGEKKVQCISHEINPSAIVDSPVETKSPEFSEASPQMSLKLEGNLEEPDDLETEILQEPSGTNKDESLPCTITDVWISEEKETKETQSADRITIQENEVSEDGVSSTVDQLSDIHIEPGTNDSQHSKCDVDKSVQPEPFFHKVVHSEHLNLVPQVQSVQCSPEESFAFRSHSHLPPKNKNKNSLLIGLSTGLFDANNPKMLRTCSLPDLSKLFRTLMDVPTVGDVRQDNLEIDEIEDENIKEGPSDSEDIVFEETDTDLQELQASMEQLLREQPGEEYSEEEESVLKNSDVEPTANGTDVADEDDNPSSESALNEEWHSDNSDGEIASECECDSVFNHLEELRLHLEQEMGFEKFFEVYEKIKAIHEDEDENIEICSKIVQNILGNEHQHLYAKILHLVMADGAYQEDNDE
# [13] = target: T5, Serine/threonine-protein kinase Nek1 (Homo sapiens); details: at 1 µM
# [14] = target: T6, Serine/threonine-protein kinase Nek2 (Homo sapiens) (UniProt P51955); details: at 0.1 µM
# T6 sequence (whole entry): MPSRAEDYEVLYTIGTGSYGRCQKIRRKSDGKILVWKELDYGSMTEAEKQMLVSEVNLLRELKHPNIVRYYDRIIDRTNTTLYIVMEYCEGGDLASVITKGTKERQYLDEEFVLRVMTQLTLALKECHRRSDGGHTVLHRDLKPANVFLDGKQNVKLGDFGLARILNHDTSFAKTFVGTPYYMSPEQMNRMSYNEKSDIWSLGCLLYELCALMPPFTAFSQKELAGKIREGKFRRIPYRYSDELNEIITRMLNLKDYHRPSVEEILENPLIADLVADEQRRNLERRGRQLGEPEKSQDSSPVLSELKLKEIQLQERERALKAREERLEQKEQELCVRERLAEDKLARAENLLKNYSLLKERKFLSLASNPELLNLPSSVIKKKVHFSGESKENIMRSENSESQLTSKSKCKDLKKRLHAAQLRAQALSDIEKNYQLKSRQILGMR
# [15] = target: T6, Serine/threonine-protein kinase Nek2 (Homo sapiens); details: at 1 µM
# [16] = target: Serine/threonine-protein kinase Nek6 (Homo sapiens) (UniProt Q9HC98); details: at 0.1 µM
# Chain of Serine/threonine-protein kinase Nek6 (Homo sapiens) (Q9HC98 whole entry): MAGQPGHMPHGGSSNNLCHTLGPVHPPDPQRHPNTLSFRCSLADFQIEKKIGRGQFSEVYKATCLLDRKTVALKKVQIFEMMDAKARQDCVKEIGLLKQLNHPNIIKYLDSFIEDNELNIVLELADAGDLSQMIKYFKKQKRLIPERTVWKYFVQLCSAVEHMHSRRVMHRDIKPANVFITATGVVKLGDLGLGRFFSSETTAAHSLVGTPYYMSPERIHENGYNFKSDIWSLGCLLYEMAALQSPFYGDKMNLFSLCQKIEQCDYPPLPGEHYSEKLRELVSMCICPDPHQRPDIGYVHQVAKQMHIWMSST
# [17] = target: Serine/threonine-protein kinase Nek6 (Homo sapiens) (UniProt Q9HC98); details: at 1 µM
# [18] = target: Serine/threonine-protein kinase Nek7 (Homo sapiens) (UniProt Q8TDX7); details: at 0.1 µM
# Chain of Serine/threonine-protein kinase Nek7 (Homo sapiens) (Q8TDX7 whole entry, looked up): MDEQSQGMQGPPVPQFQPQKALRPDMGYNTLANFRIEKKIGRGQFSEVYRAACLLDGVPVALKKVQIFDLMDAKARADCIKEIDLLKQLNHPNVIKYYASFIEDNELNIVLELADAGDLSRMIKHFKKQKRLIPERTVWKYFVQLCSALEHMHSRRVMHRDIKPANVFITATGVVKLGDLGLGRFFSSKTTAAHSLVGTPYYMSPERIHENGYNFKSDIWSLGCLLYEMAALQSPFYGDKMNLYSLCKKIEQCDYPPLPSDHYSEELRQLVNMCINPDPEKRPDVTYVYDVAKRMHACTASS
# [19] = target: Serine/threonine-protein kinase Nek7 (Homo sapiens) (UniProt Q8TDX7); details: at 1 µM
# [20] = target: T7, Serine/threonine-protein kinase Nek9 (Homo sapiens) (UniProt Q8TD19); details: at 0.1 µM;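 note: reported value is the mean percent inhibition of NEK9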
# T7 sequence (whole entry): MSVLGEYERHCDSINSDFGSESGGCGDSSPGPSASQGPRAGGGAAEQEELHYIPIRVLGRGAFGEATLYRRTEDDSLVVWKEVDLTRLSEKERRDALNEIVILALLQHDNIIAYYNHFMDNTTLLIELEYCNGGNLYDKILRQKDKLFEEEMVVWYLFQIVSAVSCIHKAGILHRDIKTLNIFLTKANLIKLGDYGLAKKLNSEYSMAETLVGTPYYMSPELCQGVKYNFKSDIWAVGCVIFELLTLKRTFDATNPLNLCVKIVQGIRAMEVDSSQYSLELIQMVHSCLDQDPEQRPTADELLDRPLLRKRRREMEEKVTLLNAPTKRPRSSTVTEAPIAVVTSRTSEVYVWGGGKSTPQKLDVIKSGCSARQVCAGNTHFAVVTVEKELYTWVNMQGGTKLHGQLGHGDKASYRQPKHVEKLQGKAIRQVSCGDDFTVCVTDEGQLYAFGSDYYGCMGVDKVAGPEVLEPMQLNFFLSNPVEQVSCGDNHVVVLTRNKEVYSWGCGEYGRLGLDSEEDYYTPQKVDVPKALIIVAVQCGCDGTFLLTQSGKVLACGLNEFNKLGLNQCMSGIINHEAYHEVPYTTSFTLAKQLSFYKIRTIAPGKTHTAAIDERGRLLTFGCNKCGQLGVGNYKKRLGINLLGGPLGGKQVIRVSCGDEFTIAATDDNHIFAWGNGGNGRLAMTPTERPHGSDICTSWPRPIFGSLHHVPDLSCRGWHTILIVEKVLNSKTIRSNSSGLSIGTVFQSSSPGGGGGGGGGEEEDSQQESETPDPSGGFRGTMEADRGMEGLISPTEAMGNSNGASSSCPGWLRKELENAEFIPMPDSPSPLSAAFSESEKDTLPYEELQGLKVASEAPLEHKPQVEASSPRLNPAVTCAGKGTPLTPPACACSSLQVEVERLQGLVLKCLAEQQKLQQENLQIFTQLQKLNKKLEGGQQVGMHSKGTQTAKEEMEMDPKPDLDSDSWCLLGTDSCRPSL
# Chain of Sphingosine kinase 1 (Homo sapiens) (Q9NYA1 whole entry): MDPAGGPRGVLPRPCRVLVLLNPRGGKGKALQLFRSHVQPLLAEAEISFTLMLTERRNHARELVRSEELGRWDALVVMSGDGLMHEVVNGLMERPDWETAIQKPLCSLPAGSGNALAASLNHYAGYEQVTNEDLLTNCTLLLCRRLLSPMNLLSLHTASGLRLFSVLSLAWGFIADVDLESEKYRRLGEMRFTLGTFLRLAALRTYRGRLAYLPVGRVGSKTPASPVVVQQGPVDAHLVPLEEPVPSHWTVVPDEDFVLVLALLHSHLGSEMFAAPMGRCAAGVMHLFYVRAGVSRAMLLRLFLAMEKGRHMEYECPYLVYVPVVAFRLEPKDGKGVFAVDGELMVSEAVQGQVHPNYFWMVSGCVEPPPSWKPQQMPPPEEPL
structure (smiles),measurement,setting,value
Fc1cccc(COc2ccc(Nc3ncnc4sc(-c5cccs5)cc34)cc2Cl)c1,inhibition,[1],1.25%
same,inhibition,[2],-2.31%
same,inhibition,[3],1.14%
same,inhibition,[4],-0.4%
same,inhibition,[5],1.52%
same,inhibition,[6],3.55%
same,inhibition,[7],1.01%
same,inhibition,[8],1.1%
same,inhibition,[9],0.28%
same,inhibition,[10],-0.11%
same,inhibition,[11],3.74%
same,inhibition,[12],2.04%
same,inhibition,[13],2.57%
same,inhibition,[14],2.88%
same,inhibition,[15],1.85%
same,inhibition,[16],-0.49%
same,inhibition,[17],1.79%
same,inhibition,[18],-0.09%
same,inhibition,[19],5.03%
same,inhibition,[20],1.95%
